Screens (PubChem)
tim10-1 inh = growth inhibitors of tim10-1 mutant yeast; inhibition, % at 20 µM; actives 2.2% (n = 330,000); S. cerevisiae tim10-1 ts strain growth, BacTiter-Glo, 24 h; AID 463190;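 active = inhibition of at least 40%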;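 also: mutant grown at 25 °C; 0% = DMSO wells with yeast and 100% = wells holding no yeast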
MPTP block = permeability transition pore inhibition; inhibition, % at 10 µM; actives 1.4% (n = 360,000); isolated mouse mitochondria, Ca2+ swelling absorbance, 30 min; AID 602449;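 active = inhibition of 50% or more, scaled per plate between neutral and stimulator controls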;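 also: 0% = DMSO wells given calcium and 100% = 1 mM EGTA wells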
Mdm2-MdmX inh = inhibitors of human Mdm2/MdmX interaction | actives 3% (n = 330,000) | AID 485346 | SaOS-2 split-luciferase Mdm2/MdmX complementation, luminescence | inhibition, % at 8 µM | O15151+Q00987;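 active = inhibition of at least 50% at 8 µM in the primary screen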
tim23-1 inh = tim23-1 yeast growth inhibition. S. cerevisiae tim23-1 growth, BacTiter-Glo luminescence, 24 h. inhibition, % at 20 µM. actives 1.3% (n = 330,000);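 active = growth inhibition of the mutant yeast at or above 50%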;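 also: temperature-sensitive mutant grown at 25 °C; plate controls were DMSO-treated mutant yeast for no effect and medium wells lacking yeast for full effect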
TIM10 inh = TIM10 yeast growth inhibition; S. cerevisiae TIM10 strain growth, BacTiter-Glo luminescence, 24 h; actives 1.4% (n = 330,000); inhibition, % at 10 µM; AID 463195;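 active = inhibition of 40% or more at the single tested concentration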;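 also: wild-type TIM10 isogenic control strain grown at permissive 25 °C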
tim10-1 confirm = confirmation of tim10-1 mutant yeast growth inhibitors. shares compounds with tim10-1 inh. S. cerevisiae tim10-1 ts strain growth, BacTiter-Glo, 24 h. inhibition, % at 20 µM. actives 56% (n = 7,400). AID 463213;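 active = inhibition of yeast growth at or above a set limit in either of two repeat tests at 20 µM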;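 also: tim10-1 mutant grown at permissive 25 °C to find synthetic lethal compounds; 0% = DMSO yeast wells and 100% = medium wells without yeast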
* = called active by the depositor; x = no result shown; ! = repeats disagree. Rows were chosen to be rich in hits. Some 6.3% of all compounds tested hit in one or more screens of this group.

SMILES	tim10-1 inh	MPTP block	Mdm2-MdmX inh	tim23-1 inh	TIM10 inh	tim10-1 confirm
Cc1ccccc1CSCC1Nc2ccc(C(=O)NCCc3ccccc3)cc2NC1=O (stereo unspecified)	x	-1.2	x	x	x	x
CN(C)CCCN(C(=O)c1ccc(C(=O)c2ccccc2)cc1)c1nc2c(F)cccc2s1	47.1*	43.4	40.1	17.6	18.7	12.6
O=C(NCC1CCCO1)c1cccc(S(=O)(=O)Nc2ccccc2Cl)c1 (stereo unspecified)	x	5.4	x	x	x	x
CCCC[C@@H]1CC2=C(C(=O)OC(C)(C)O2)[C@@H](c2ccc(F)cc2)O1	x	0.3	x	x	x	x
COc1ccc(Cl)cc1NC(=O)CNc1ccccc1CN(C)C1CCCCC1	43.0*	36.8	20.9	18.9	16.8	30.4*
CSCCC(NC(=O)c1ccccc1Br)C(=O)NC(C)CCc1ccccc1 (stereo unspecified)	76.4*	0.9	9.9	0.7	4.5	-0.1
COc1ccc(OC)c(NC(=O)Nc2nc(C(N)c3ccccc3Cl)cs2)c1 (stereo unspecified)	x	3.2	x	x	x	x
CCOC(=O)[C@]12CCC=C1N(Cc1ccc3c(c1)OCO3)C(=O)[C@H](CC(=O)NCCc1ccccc1OC)C2	x	-3.2	x	x	x	x
CCCCOc1ccc(S(=O)(=O)NNC(=O)c2cc3ccccc3o2)cc1	35.4	35.9	18.8	45.0	32.0	x
CC(Sc1ccc(S(=O)(=O)N2CCCCC2)cn1)C(N)=O (stereo unspecified)	x	-0.7	x	x	x	x
Cc1ccc(C)c(CSc2nnc([C@@H](N)C(C)C)o2)c1	44.6*	-1.5	1.6	35.4	19.3	49.1*
O=C(c1ccc(-c2ccccc2Cl)o1)N1CCC1	-4.5	-2.3	-8.0	22.9	-15.0	x
O=C(Nc1ncnc2sc3c(c12)CCCCC3)c1ccc(F)cc1	45.1*	-1.0	-7.9	23.2	26.3	32.0*
O=C(CCc1ccc(O)cc1)c1c(O)cc(O)cc1O	8.6	2.5	-3.3	17.2	-13.2	x
CNc1cncc(-c2ccc(OC)cc2OC)n1	x	0.5	x	x	x	x
O=C(N[C@H](CO)Cc1ccccc1)[C@H]1O[C@@H](n2ccc(=O)[nH]c2=O)[C@H](O)[C@@H]1O	x	-1.6	x	x	x	x
CN(CC1COc2ccccc2O1)C(=S)Nc1ccccc1 (stereo unspecified)	42.2*	-4.0	-12.4	35.5	21.0	24.8
CCCc1[nH][nH]c(=O)c1C(c1ccc(Cl)cc1)C(C#N)C#N (stereo unspecified)	45.9*	1.6	17.4	41.9	36.5	24.0
COc1cccc(CNc2nc3cc(-c4cnn(Cc5ccccc5)c4)sc3c(=O)n2C)c1	x	0.7	x	x	x	x
Cc1nc([N+](=O)[O-])c(Sc2nc3ccccc3[nH]2)n1Cc1ccccc1	43.7*	1.4	5.2	22.9	4.2	22.1
CN(C)N1C(=O)c2c(Cl)c(Cl)c(Cl)c(Cl)c2C1=O	x	0.5	x	x	x	x
CC1=C/C(=C(\c2cc(C)c(O)c(Br)c2)c2ccccc2S(=O)(=O)O)C=C(Br)C1=O	46.2*	24.4	7.0	45.6	32.8	44.2*
COC(=O)[C@@H](Cc1ccccc1)N(Cc1ccccc1)S(=O)(=O)N(Cc1ccccc1)[C@H](Cc1ccccc1)C(=O)OC	5.7	6.1	33.9	-2.6	-1.5	x
COCCNC(=O)c1c(N)n(CCC2=CCCCC2)c2nc3ccccc3nc12	43.0*	-0.4	-19.5	5.1	24.2	12.9
O=C(Nc1ccc(N2CCN(C(=O)c3ccc(Cl)cc3)CC2)cc1)c1ccc(Br)o1	33.8	30.5	9.3	12.4	-0.4	x
SMILES	tim10-1 inh	MPTP block	Mdm2-MdmX inh	tim23-1 inh	TIM10 inh	tim10-1 confirm
CCc1nc2ccc(C(=O)NCCc3ccc(OC)c(OC)c3)cc2nc1CC	22.5	-0.1	5.4	21.9	-0.3	x
CC1(C(=O)NS(=O)(=O)c2cccc(C#N)c2)CCN1C(=O)CC1CCCC1 (stereo unspecified)	x	0.1	x	x	x	x
COC(=O)[C@@]12C[C@@H](CC(=O)NCc3cccc4ccccc34)C(=O)N(CCc3ccc(OC)c(OC)c3)C1=CCC(C)(C)C2	x	-0.2	x	x	x	x
O=C(NC(=S)Nc1ccccc1N1CCN(C(=O)c2ccccc2)CC1)c1ccccc1F	28.7	0.0	27.6	33.4	25.4	x
Cc1cc(C)n2c(SCc3ccccc3Cl)nnc2n1	42.8*	1.1	-12.2	30.9	-1.8	17.3
COc1ccc(OC(=O)C(C)N2C(=O)c3ccccc3C2=O)cc1 (stereo unspecified)	0.2	0.3	15.2	8.7	-39.1	x
CCN(CC)c1ccc(Nc2nc(-c3cccnc3)cs2)cc1	49.3*	-1.1	-50.5	29.5	2.0	33.3*
O=C(CSc1nnc(-c2cccnc2)n1Cc1ccco1)c1ccc2ccccc2c1	44.7*	0.4	20.0	27.2	6.9	12.9
C/C(=N\NC(=O)Cc1csc(N2CCOCC2)n1)c1ccc(Cl)c(Cl)c1	41.3*	0.5	14.4	17.5	38.7	18.6
CC(=O)c1ccc2c(c1)c(C#N)c1ccccc1[n+]2[O-]	68.4*	0.6	-6.5	48.3	18.2	50.8*
O=C(NCC(c1cccs1)N1CCOCC1)c1cc([N+](=O)[O-])cc([N+](=O)[O-])c1 (stereo unspecified)	41.9*	-0.7	-11.4	19.3	-2.7	12.8
CC(C)C[C@@H](CSc1ccc(Br)cc1)N1CCN(CC(C)C)CCC1=O	40.2*	2.2	27.0	4.2	0.1	32.2*
CCOC(=O)C1CCN(c2cc3c(cc2NC(=O)c2ccccc2Cl)n(C)c(=O)n3C)CC1	48.7*	-2.2	18.3	32.9	2.5	-3.8
CCn1cnc2scc(-c3ccccc3)c2c1=O	9.1	1.1	4.0	2.1	-0.2	x
Cc1cc(Br)cn2c(Cc3cccc(F)c3)c(-c3ccccc3)nc12	x	2.2	x	x	x	x
CC(Oc1ccc(Br)cc1)C(=O)N(Cc1ccccc1)c1c(N)n(Cc2ccccc2)c(=O)[nH]c1=O (stereo unspecified)	x	0.2	x	x	x	x
O=C1c2ccccc2-c2onc3c(N4CCN(CCO)CC4)cc(N4CCN(C(=O)c5ccco5)CC4)c1c23	30.2	6.7	41.4	17.2	9.7	x
C[C@@H]1CN([C@@H](C)CO)C(=O)CCCn2nncc2CO[C@@H]1CN(C)C(=O)Cc1ccccc1	x	-0.7	x	x	x	x
COc1cc(C(=O)NNC(=O)CNC(=O)C2CCCCC2)ccc1OC(C)C	3.3	-1.0	-7.7	3.1	-8.5	x
COC(=O)c1c(-c2ccc(Br)cc2)noc1N	46.5*	-0.2	18.5	16.4	30.8	28.6
COc1ccc(NC(=S)NC(=O)/C=C/c2ccco2)cc1	14.1	1.4	0.4	0.8	21.8	x
COc1cc(N=c2ssnc2Cl)c(OC)cc1Cl	41.7*!	3.6	11.1	44.5	13.2	50.8*
Cc1ccc(-n2nnnc2SCC(=O)N2CCc3ccccc3C2)c(C)c1	43.9*	-2.5	12.9	42.0	6.0	32.1*
COc1ccc(C(C)(C)C)cc1NC(=O)COC(=O)CSCc1c(C)noc1C	16.1	1.1	-8.7	14.7	-0.6	x
CCc1cccc(NC(=O)CN(c2ccc(C)cc2)S(=O)(=O)c2c(C)noc2C)c1	48.8*	1.6	-1.0	35.2	32.7	36.4*
O=C(Nc1ccccc1)C(Cc1ccccc1)c1ccccc1 (stereo unspecified)	x	0.1	x	x	x	x
